# KB-V1 MDR tox: qHTS assay for MDR1-selective chemotherapeutics: Primary screen using the drug-selected MDR subline cells KB-V1 | KB-V1 MDR cells viability, CellTiter-Glo, 72 h | Potency, µM (titrated, usually from 46.1 µM), hits mostly cytotoxic | 3.4% of 400,000 active | AID 1347076, 2019; further: nearly all actives have a fitted effect of over 60% in size
#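 qHTS viability screen in drug-selected KB-V1 MDR cells: 72 h compound treatment at 37 degrees C, ATP luminescence end point.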
# KB-3-1 tox: qHTS assay for MDR1-selective chemotherapeutics: Primary screen using the parental adenocarcinoma cell KB-3-1; Potency, µM (doses to about 46.1 µM), actives largely listed as cytotoxic; 1.4% of 400,000 active; KB-3-1 viability, CellTiter-Glo ATP luminescence, 72 h; AID 1347075, 2019; further: nearly all actives have a fitted effect of over 60% in size
#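 Multi-concentration cytotoxicity screen in KB-3-1 cells grown in DMEM lacking phenol red with 10% FBS. After 72 h at 37 °C with compound, ATP-dependent luminescence was recorded.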
# DT40 TDP1 no CPT: qHTS for Inhibitors of human tyrosyl-DNA phosphodiesterase 1 (TDP1): qHTS in cells in absence of CPT. 15% of 420,000 active. DT40 Tdp1-/- hTDP1 cells, no CPT, ATP luminescence, 48 h. Potency, µM (top dose mostly 46.2 µM), actives largely listed as inhibitors; further: nearly all actives have a fitted effect of over 55% in size
#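 Chicken DT40 Tdp1-/- cells stably complemented with human TDP1 were seeded at 400 cells/well with DMSO in place of 20 nM camptothecin. After compound pinning, cells grew at least 48 hr at 37 °C; viability read by CellTiter-Glo luminescence.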
# DT40 TDP1 CPT: qHTS for Inhibitors of human tyrosyl-DNA phosphodiesterase 1 (TDP1): qHTS in cells in presence of CPT; chicken DT40 Tdp1-/-;hTDP1 cells + 20 nM CPT, ATP luminescence, 48 h; Potency, µM (doses to about 46.2 µM), most hits filed as inhibitors; 12% of 420,000 active; further: nearly all actives have a fitted effect of over 55% in size
#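 Chicken DT40 Tdp1-/- cells stably complemented with human TDP1 were seeded at 400 cells/well in medium containing 20 nM camptothecin, exposed to pin-transferred compounds, and grown at 37 °C for at least 48 hr. Viability was read as ATP luminescence.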
# HT1080 IDH1KD tx: qHTS for induction of synthetic lethality in tumor cells producing 2HG: qHTS for the HT-1080-IDH1KD cell line; HT-1080 IDH1 knockdown viability, ATP luminescence, 48 h; Potency, µM (series often up to 46.1 µM), hits mostly cytotoxic; 2% of 360,000 active; AID 686971, 2013
#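 Viability of IDH1-knockdown HT-1080 fibrosarcoma cells was assessed by CellTiter-Glo after 48 h at 37 °C with titrated compound; concentration-effect curves were classified by fit quality and response size.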
# HT1080NT lethal: qHTS for induction of synthetic lethality in tumor cells producing 2HG: qHTS for the HT-1080-NT fibrosarcoma cell line. HT-1080-NT fibrosarcoma viability, CellTiter-Glo ATP luminescence, 48 h. Potency, µM (titrated, usually from 46.1 µM), usual class: cytotoxic. 1.6% of 360,000 active;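 further: NT is the 2HG producing partner of a matched IDH1 knockdown line; nearly all actives have a fitted effect of over 55% in size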
#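 Toxicity toward the 2HG-producing NT line was scored as %Activity, normalised to DMSO and no-cell wells, from CellTiter-Glo luminescence after 48 hours' treatment.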
# Numbers stand for hits; n = inactive; u = inconclusive; x = no result shown; [ ] = dose if it differs, or a comment. Sampled rows, rich in hits. Any-hit rate of the full collection: about 19%. The call rests on the fitted dose curve; in most records, active means well fitted curve in the direction sought with a large enough effect; inconclusive means small, poorly fitted or top-dose-only effect, or another doubt; inactive means no such curve, though single readings can be large; an effect the other way counts as inactive or inconclusive.
SMILES,KB-V1 MDR tox,KB-3-1 tox,DT40 TDP1 no CPT,DT40 TDP1 CPT,HT1080 IDH1KD tx,HT1080NT lethal
CCCCCC(=O)N1C[C@H](O)[C@@H](n2cc(COC(=O)c3ccccc3)nn2)C[C@@H]1c1ccc(OC)cc1,n,n,n,n,n,n
CCCC(=O)Nc1sc(Cc2ccccc2)c(C)c1C(N)=O,n,n,23µM,u,n,n
Cc1ccc(NC(=O)C(C)SCc2nc3sc(C)c(C)c3c(=O)[nH]2)nc1 (stereo not given),n,n,n,n,n,n
Cc1cc(C)c(S(=O)(=O)Nc2ccc(-c3cn4ccccc4n3)cc2)c(C)c1,u,n,u,u,n,n
Cc1cccc(NC(=O)c2nc[nH]c2C(=O)NCCN(CCNC(=O)c2[nH]cnc2C(=O)Nc2cccc(C)c2)CCNC(=O)c2[nH]cnc2C(=O)Nc2cccc(C)c2)c1,n,u,5.8µM,6.5µM,n,n
CC(C)CC(=O)N1c2nc(C(C)C)nn2C2(CCCCC2)[C@@H]2CCCC[C@@H]21,x,x,u,n,x,x
CC(NCC(O)COCCC12CC3CC(CC(C3)C1)C2)c1ccccc1 (stereo not given),u,u,14.6µM,6.51µM,u,u
CC(C)OCCCNC(=O)c1cc(-c2cccs2)nc2ccccc12,n,n,u,16.4µM,n,n
N#Cc1ccc(C(=O)Nc2cc(-c3ccc(F)cc3)nn2-c2ccccc2)cc1,n,n,u,14.6µM,n,n
O=C(Cc1ccccc1[N+](=O)[O-])NCC1(c2cccc3c2OCO3)OCCO1,18µM,n,n,n,n,n
O=C(Nc1ccc2c(c1)N(S(=O)(=O)c1cccs1)CCC2)c1c(F)cccc1Cl,u,n,u,u,n,n
O=S(=O)(c1cccs1)N1CCN(c2nc(-c3cccs3)nc3ccccc23)CC1,x,x,20µM,u,n,n
COC(=O)[C@@]12C[C@@H](CC(=O)NCc3cccs3)C(=O)N(Cc3ccc4c(c3)OCO4)C1=CCC(C)(C)C2,u,n,u,u,u,u
Fc1ccc(C2C3=C(Nc4ncnn42)c2ccccc2OC3c2ccncc2)cc1 (stereo not given),n,n,u,n,n,u
CCOc1ccc(S(=O)(=O)Nc2cccc(N(C)S(C)(=O)=O)c2)cc1,n,n,12µM,23µM,n,n
COc1ccc(C2C(C(=O)Nc3ccc(OC)c(OC)c3)c3ccccc3C(=O)N2C)cc1 (stereo not given),u,n,n,n,n,n
CCOc1ccc(CCNS(=O)(=O)c2c(C)nc3sc(C)cn3c2=O)cc1OCC,n,n,n,n,x,x
COc1ccc(/C=N/NC(=O)c2ccccc2OCc2ccccc2)c(OC)c1,n,n,18.4µM,u,n,n
CSc1nc(-c2ccccc2)nc(N2CCOCC2)c1C(C)=O,n,n,n,n,n,n
O=C(c1cccc(Cn2cccn2)c1)N1CCC(n2c(C3CCCO3)nc3cc(C(F)(F)F)ccc32)CC1 (stereo not given),x,x,n,n[9.04 µM],x,x
O=C(Nc1ccc(Nc2ccccc2)cc1)c1cccc(F)c1,n,n,18µM,u,n,n
O=C(CCS(=O)(=O)c1ccc(Br)cc1)N1CCN(c2ccc(Cl)cc2)CC1,5.8µM,n,15µM,u,n,n
O=C(CSc1nnc(-c2ccccc2)c(-c2ccccc2)n1)NCc1ccco1,16µM,u,23µM,u,u,n
CC1CCCCN1S(=O)(=O)c1ccccc1[N+](=O)[O-] (stereo not given),u,n,n,n,n,n
COc1ccc(NC(=O)Nc2nccs2)cc1,7.31µM,u,16.4µM,13µM,u,u
SMILES,KB-V1 MDR tox,KB-3-1 tox,DT40 TDP1 no CPT,DT40 TDP1 CPT,HT1080 IDH1KD tx,HT1080NT lethal
Cc1ccc(NC(=O)C[n+]2cc(-c3ccccc3)n3c2CCC3)cc1,n,u,u,n,n,n
O=S1(=O)CCOC[C@H](CC2CCCCC2)N1Cc1ccccc1Br,n,u,20.6µM,u,n,n
COc1cc(NC(=O)c2ccccc2)c(OC)cc1NC(=O)CN1CCCCC1,n,n,20µM,u,n,n
O=C(CN1CCN(c2ccc(O)cc2)CC1)Nc1ccc(S(=O)(=O)N2CCCC2)cc1,n,n,n,n,n,n
CC1Cc2cc(S(=O)(=O)NCCC(=O)N(C)Cc3ccccc3)ccc2N1C(=O)C1CC1 (stereo not given),n,n,u,u,n,n
O=C(C[N+]1(CC#Cc2ccccc2)CCCCC1)c1ccccc1,n,n,21µM,16µM,n,n
CCn1c(C)cc(C(=O)COC(=O)c2cccnc2SC)c1C,x,x,u,16µM,n,n
CC1CCN(c2ccc(S(=O)(=O)N3CCC(C)CC3)cc2N)CC1,n,u,16µM,21µM,n,n
Cc1cccc(N2C(N)=NC(N)=NC23CCCCC3)c1,n,n,12µM,16µM,u,n
C=CCOC(=O)C1=C(C)NC(SCC(=O)N(CC)CC)=C(C#N)C1c1ccccc1 (stereo not given),u,u,21µM,21µM,u,n
COCCN(CC(=O)NCc1ccc2c(c1)OCO2)C(=O)CCC(=O)Nc1nccs1,n,n,n,n,n,n
O=C(NCCc1ccc(Cl)cc1)c1ccc2c(c1)N(Cc1ccccc1F)C(=O)c1ccccc1S2(=O)=O,n,n,u,u,x,x
CCCOc1c(Br)cc(C(N)=O)cc1OCC,n,n,u,23µM,n,n
CC(C)c1ccc(S(=O)(=O)c2cnc(SCC(=O)Nc3ccc4c(c3)OCCO4)[nH]c2=O)cc1,n,n,n,n,x,x
Cc1cccc(Cc2c(C)nc3nc(SCc4ccccc4F)nn3c2C)c1,n,n,9.2µM,13µM,x,x
CCOc1ccccc1C(=O)Nc1ccccc1C(N)=O,13µM,n,n,n,n,n
CCN1CCN(C(C)C(=O)Nc2c(C)n(C)n(-c3ccccc3)c2=O)CC1 (stereo not given),n,n,n,n,n,n
COc1cccc2c(=O)c(C(=O)NCc3cccs3)c[nH]c12,u,u,6.5µM,n,n,n
COc1ccccc1C(=O)N(Cc1nc(-c2cccc(C)c2)no1)C(C)C,u,n,u,21µM,x,x
Cc1sc2ncnc(Sc3ccccc3C(=O)Nc3ccc(C#N)cc3)c2c1C,n,n,21µM,21µM,n,n
Cc1ccc(-c2cc3c(nn2)-c2ccccc2C3=O)cc1,u,n,23µM,16µM,u,u
CN1C(=O)C(O)(CC(=O)c2ccccc2O)c2cc(Br)ccc21 (stereo not given),u,u,5.8µM,5.2µM,n,16µM
